# Compounds without any hit were thinned out: in the full panel of roughly 83,000, 20% have a hit.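 Treatment: one concentration, 48 hours, 96-well format. Scoring: percent growth, with anything below 10 considered active.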 A number with no mark means an inactive call. The source made the active and inactive calls.
# Key:
# Test in all cases: NCI-60 one-dose screen, 48 h (100 = growth as untreated, 0 = no growth, -100 = all killed)
# Conditions in all cases: 10 µM unless noted
# [1] = system: DU-145 prostate
# [2] = system: MALME-3M melanoma
# [3] = system: MDA-MB-231 breast
# [4] = system: RXF 393 renal
# [5] = system: SF-268 CNS
# [6] = system: SF-295 CNS
# [7] = system: SF-539 CNS
# [8] = system: UACC-257 melanoma
# [9] = system: M14 melanoma
SMILES,growth [1],growth [2],growth [3],growth [4],growth [5],growth [6],growth [7],growth [8],growth [9]
C=CCn1c(-c2ccc(-c3nc4ccc(C)cc4[nH]3)cc2)n[nH]c1=S,111%,96.6%,90.7%,110%,112%,92.1%,97%,102%,98%
CCc1ccc(-c2cn3ccnc3c(-c3ccc4ncn(Cc5ccccc5)c4c3)n2)cc1,80.9%,115%,56.8%,69.3%,69.5%,48.8%,78.8%,103%,63.6%
COc1cc(/C=C/C(=O)c2nc3cc(F)ccc3nc2C)cc(OC)c1OC,22.9%,65.3%,85%,54.5%,89.2%,347%,97.5%,74.1%,73.1%
CC(=O)[C@@H]1CC[C@]2(CO)CC[C@]3(C)[C@H](CC[C@@H]4[C@@]5(C)CCCNC(C)(C)[C@@H]5CC[C@]43C)[C@@H]12,101%,92.9%,107%,104%,91.2%,105%,105%,123%,93.6%
OCc1cnccc1NCCCOc1ccccc1,104%,104%,88.6%,104%,101%,104%,102%,100%,109%
O=C1Nc2cc(Cl)ccc2/C1=C\c1c(-c2ccc(F)cc2)nc2ccccn12,-17.9% (active),41.4%,50.3%,-23.8% (active),20%,-58.2% (active),-26.4% (active),68.7%,-10.8% (active)
CCOc1ccc(Nc2nc(-c3ccc4c(c3)NC(=O)CO4)cs2)cc1,77.2%,69.7%,58%,87.3%,87.1%,158%,78.2%,33%,68.2%
NS(=O)(=O)c1ccc(CCn2c(SCC(=O)c3ccc(Cl)cc3)nc3ccccc3c2=O)cc1,102%,96.4%,95.5%,111%,100%,103%,94.2%,111%,104%
COc1ccc2c(c1)oc1c(C)c3c(c(C)c12)C(=O)N(N)C3=O,27.9%,-5.47% (active),-4.83% (active),28.5%,39.8%,12%,-6.28% (active),40.5%,13.9%
O=C(/C=C/c1c(-c2ccc(Cl)cc2)nn(-c2ccccc2)c1C(F)(F)F)c1ccc(Cl)cc1,108%,104%,79.5%,88.4%,105%,96.5%,102%,104%,90.5%
Cc1c2cc[nH]c(=O)c2c(C)c2c1[nH]c1cc(OCCN3CCN(C)CC3)ccc12,2.69% (active),-58.8% (active),4% (active),-25% (active),11.8%,3.16% (active),-0.233% (active),-1.41% (active),-37.1% (active)
N=C1C(c2nc3ccccc3s2)=C(O)CN1c1cc(Cl)cc(Cl)c1,86.6%,63.8%,66.4%,63.9%,173%,88.2%,46.9%,74.4%,69%
O=C(Nc1ncc(Cc2cc(Cl)ccc2Cl)s1)c1cccs1,81.1%,50%,79.8%,56%,74.9%,50.4%,73.9%,78.6%,42.9%
O=C1c2cccc3c(-c4ccc5c(c4)ncn5C4CCCCC4)ccc(c23)C(=O)N1CCO,100%,105%,71.1%,106%,93.9%,81.9%,99%,94.5%,106%
COc1cc(/C=C\c2cc(OC)c(OC)c(OC)c2)cc(NC(=O)/C=C/c2cc(OC)c(OC)c(OC)c2)c1OC,78%,48.7%,51.3%,28.7%,72.6%,32.6%,56.4%,68.4%,37.9%
c1ccc(Cn2cnc3ccc(-c4nc(-c5ccc6c(c5)ncn6C5CCCCC5)cn5ccnc45)cc32)cc1,-28.2% (active),-15.4% (active),-70.1% (active),-76.9% (active),-0.106% (active),-81.4% (active),-77.6% (active),-32.7% (active),-4.44% (active)
COc1cc(CC(=O)n2ncc3ccc(N)cc32)cc(OC)c1OC,105%,85.7%,79.2%,108%,93.5%,91.3%,88.4%,105%,102%
O=C(CSc1nc2ccccc2[nH]1)NCc1ccccc1,110%,109%,103%,101%,98%,102%,95.6%,100%,107%
CCCCC/C=C/C(C)=C/C1CC(C)C/C=C/CCC(O)C(OC(N)=O)CCC(C)CC(O)C(C)C(=O)O1 (centres undefined),79.5%,101%,,110%,104%,59.2%,106%,88.1%,72.9%
COc1cc2c3c(c4c5ccccc5[nH]c4c2c(OC)c1OC)C(=O)N(CCN1CCOCC1)C3=O,66%,78.5%,72.4%,48.8%,47.7%,36.5%,63.7%,70.4%,76%
O=C(Cn1c(C(=O)c2ccccc2)nc2ccccc21)c1ccc(F)cc1,96.6%,57.2%,46.7%,45.5%,73.3%,62.9%,78.8%,75.2%,44%
Cc1nn(-c2ccccc2)c(Cl)c1/C=N\N=c1/sc2ccccc2n1C,108%,112%,93.2%,109%,101%,109%,97.5%,97.1%,99.8%
COc1cc(C2C3=C(COC3=O)N(CCO)c3cc4c(cc32)CCC4)cc(OC)c1OC (centres undefined),-23.7% (active),54.9%,1.31% (active),26.5%,22%,-23.6% (active),-29.8% (active),52.9%,-34% (active)
CN(CCN(C)c1ccc(C(=N)N)cc1)c1ccc(C(=N)N)cc1,98.9%,57.9%,91.3%,118%,109%,94.1%,93.2%,92.6%,103%
Cc1ncc(C(=O)Nc2ccc(CN3CCN(C)CC3)c(C(F)(F)F)c2)cc1C#Cc1cnc(N)cc1C#N,-96.1% (active),-94.3% (active),-81.4% (active),-93.3% (active),22.9%,70%,-98.4% (active),-89.3% (active),-75.1% (active)

# — PubChem BioAssay (NCI)
